An excerpt weighted towards active compounds, which were near 9.9% of everything screened.
KB-3-1 cytotox: kills parental KB-3-1 adenocarcinoma cells. KB-3-1 viability, CellTiter-Glo ATP luminescence, 72 h. Potency, µM (top dose mostly 46.1 µM), most hits filed as cytotoxic. 1.4% of 400,000 active. AID 1347075; further: nearly all actives have a fitted effect of over 60% in size
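Screening of KB-3-1 cells (DMEM, 10% FBS, phenol-red free) ran from lowest to highest compound concentration; after 72 h at 37 °C viability was read luminescently and curves fitted.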
KB-V1 MDR tox: kills drug-selected multidrug resistant KB-V1 cells. KB-V1 MDR cells viability, CellTiter-Glo, 72 h. Potency, µM (titrated, usually from 46.1 µM), actives largely listed as cytotoxic. 3.4% of 400,000 active. AID 1347076; further: nearly all actives have a fitted effect of over 60% in size
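Potencies derive from concentration-effect curves fitted to normalized luminescence (CellTiter-Glo) of KB-V1 cells treated for 72 h at 37 degrees C in phenol-red-free DMEM containing 10% FBS.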
IL-1B inflam inh: blocks inflammasome-driven IL-1 beta release; activity change, % at 57.5 µM; 4.7% of 360,000 active; THP-1 LPS/ATP IL-1B secretion, AlphaLISA, 16 h; active compounds read low; in the data active means activity change below about -50%; inconclusive means mostly about -30% to -49%
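THP-1 cells pretreated 1 hr with compounds (up to 57.5 uM final), then stimulated with LPS (250 ng/mL final) plus ATP (1.25 mM final); secreted IL-1B measured by AlphaLISA after 16 hr, decreased signal indicating inhibition.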
SW480 rerep: DNA re-replication induction in SW480 cells; SW480 DNA re-replication, Hoechst DNA content imaging, 48 h; Potency, µM (highest dose often 46.1 µM), actives largely listed as activators; 1.8% of 340,000 active; further: nearly all actives have a fitted effect of over 55% in size
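Per well, 250 cells were exposed to pinned compound for 48 hr. Nuclear DNA was visualised with Hoechst (40 min, 37 C) and total object intensity recorded by fluorescence scanning.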
MCF10A rereplic: DNA re-replication induction in MCF 10a cells. MCF 10A DNA re-replication, Hoechst nuclear intensity, 48 h. Potency, µM (series often up to 46.1 µM), actives largely listed as activators. 2.9% of 350,000 active. AID 624296; further: nearly all actives have a fitted effect of over 50% in size
Numbers stand for hits; 0 = inactive; ? = inconclusive; - = no result given. Unless noted, the call rests on the fitted dose curve; in most records, active means well fitted curve in the direction sought with a large enough effect; inconclusive means small, poorly fitted or top-dose-only effect, or another doubt; inactive means no such curve, though single readings can be large; an effect the other way counts as inactive or inconclusive.

SMILES | KB-3-1 cytotox | KB-V1 MDR tox | IL-1B inflam inh | SW480 rerep | MCF10A rereplic
CN(C)C(Cc1ccccc1)C(=O)c1ccccc1 (stereo not given) | 0 | 0 | 0 | 0 | 0
CC(C)(C)NC(=O)N1c2ccccc2Sc2ccccc21 | ? | 0 | 0 | 0 | ?
Oc1c(Br)cc(-c2ccccc2)cc1Br | 0 | 0 | 0 | 0 | ?
CN(C)c1c([N+](=O)[O-])cc(N2C(=O)C=CC2=O)cc1[N+](=O)[O-] | ? | 0 | -99 | 16µM | 13µM
C[C@@H](Cc1ccc(O)cc1)NC[C@@H](O)c1cc(O)cc(O)c1 | - | - | - | 0 | 0
C[C@H]1O[C@@H](O[C@H]2[C@@H](O)C[C@@H](O[C@H]3[C@@H](O)C[C@H](O[C@H]4CC[C@@]5(C)[C@H](CC[C@@H]6[C@@H]5CC[C@]5(C)[C@@H](C7=CC(=O)OC7)CC[C@]65O)C4)O[C@@H]3C)O[C@@H]2C)C[C@H](O)[C@@H]1O | 0.01µM | ? | - | - | -
CN1C[C@H](CO)C[C@@H]2c3cccc4[nH]cc(c34)C[C@H]21 | 0 | 0 | 0 | 0 | 0
CCCOC(=O)c1ccc(-[n+]2c(-c3ccccc3)cc(-c3ccccc3)cc2-c2ccccc2)cc1 | 16µM | 0 | -86 | 0 | ?
COc1cc2cc(C(=O)N3CC(COS(C)(=O)=O)c4ccc(O)cc43)[nH]c2c(OC)c1OC (stereo not given) | ? | 0.0092µM | -99.2 | 0 | 0
O=C(Nc1ccc(Br)cc1C(=O)O)c1ccc2c(c1)C(=O)N(Cc1ccccc1)C2=O | 0 | 0 | 0 | 0 | ?
COC(=O)C1=C(c2ccc(Cl)c(C(F)(F)F)c2)C[C@@H]2CC[C@H]1N2C(=O)NCCO | 0 | 0 | 0 | 0 | 0
Fc1ccc(Cn2nnnc2CN2CCC(n3nnc4cc(C(F)(F)F)ccc43)CC2)cc1 | 0 | ? | ? | 0 | 26µM
O=c1c2ccccc2nc(/C=C\c2ccccc2[N+](=O)[O-])n1-c1ccccc1O | ? | ? | -98 | ? | ?
Cc1cc(NC(=O)CCl)no1 | ? | ? | -100.3 | ? | ?
NS(=O)(=O)c1cc([C@@]2(O)NC(=O)c3ccccc32)ccc1Cl | - | - | - | 0 | 0
Brc1ccc(-[n+]2c(-c3ccccc3)cc(-c3ccccc3)cc2-c2ccccc2)cc1 | ? | 0 | -83 | ? | ?
C/C(=N\Nc1ccccc1)c1c(O)[nH]c(=O)[nH]c1=O | ? | 0 | 0 | 21µM | ?
C=CC[N+]1(C)CCC23c4c5ccc(O)c4O[C@H]2C(=O)CC[C@@]3(O)C1C5 (stereo not given in full) | - | - | - | 0 | 0
Cn1cc(C(=O)OCC(=O)Nc2ccccc2Cl)c2ccccc21 | 0 | 0 | 0 | ? | 0
C#CCOc1ccc(OC)cc1C(c1c(C)[nH][nH]c1=O)c1c(C)[nH][nH]c1=O | 0 | 0 | 0 | 0 | ?
COc1ccc(C2=CC(c3ccc4c(c3)OCO4)c3c(c4ccccc4oc3=O)O2)cc1OC (stereo not given) | 2.9µM | 2.6µM | 0 | 6.5µM | 2.6µM
Cc1ccc(S(=O)(=O)N2CCCCC2)cc1NC(=O)CSc1ncnc2ccccc12 | 0 | 16µM | -97 | ? | ?
Fc1cccc(C2NCCc3[nH]cnc32)c1 (stereo not given) | 0 | 0 | 0 | 0 | 0
CCOC(=O)[C@]12Cc3cc(N(C)C)ccc3[C@H]1N(Cc1ccccc1)C(=O)c1ccccc12 | ? | ? | 0 | 0 | 0
O=[As]O[As]=O (stereo not given) | - | - | - | 0 | 0
COc1ccc(S(=O)(=O)Nc2cc([N+](=O)[O-])ccc2OC)cc1 | ? | 18µM | 0 | ? | ?
CC[C@@H](C(=O)[C@@H](C)[C@@H](O)[C@H](C)[C@@H]1O[C@@H]([C@@H](CC)C(=O)O)CC[C@@H]1C)[C@H]1O[C@]2(C=C[C@@H](O)[C@]3(CC[C@@](C)([C@H]4CC[C@](O)(CC)[C@H](C)O4)O3)O2)[C@H](C)C[C@@H]1C | ? | ? | -111 | ? | ?
CN1CC2CN(Cc3ccccc3)S(=O)(=O)C2C1 (stereo not given) | 0 | 0 | 0 | - | -
C#CCN[C@H](C)Cc1ccccc1 | 0 | 0 | 0 | 3.2µM | ?
CCCCCCOc1ccc(CN2CCN(CCO)CC2)cc1 | ? | 0 | ? | ? | ?

Compound activity: PubChem BioAssay, National Center for Advancing Translational Sciences (NCATS)
